Compounds with a hit are over-represented: about 2.8% of the library has one in this group of screens.
KDM5B inh = Primary screen for KDM5B Histone Demethylases FDH-coupled qHTS. Lysine-specific demethylase 5B (Homo sapiens), Q9UGL1. KDM5B demethylase, FDH-coupled NADH fluorescence (FDH is formaldehyde dehydrogenase). Potency, µM (doses to about 57.7 µM), most hits filed as inhibitors. 220,000 tested, 2.6% active; further: nearly all actives have a fitted effect of over 70% in size
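Compound dilutions met 200 nM (final) KDM5BΔAP for 10 min at room temperature before substrate addition. The substrate mix held 12.5 µM H3K4me3 with cofactors 25 µM α-ketoglutarate and 50 µM Fe²⁺. NADH signal gain over 30 min defined activity.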
IP6K1 inh = Primary qHTS assay for small molecule inhibitors of Inositol hexaphosphate kinase 1 (IP6K1) | Inositol hexakisphosphate kinase 1 (Homo sapiens), Q92551 | IP6K1 kinase, ADP-Glo luminescence, 2 h; stronger effect = lower value | activity change, % (series mostly up to about 58 µM) | 140,000 tested, 0.81% active; in the data active means activity change below about -25%
Target sequence (Q92551 whole entry, looked up): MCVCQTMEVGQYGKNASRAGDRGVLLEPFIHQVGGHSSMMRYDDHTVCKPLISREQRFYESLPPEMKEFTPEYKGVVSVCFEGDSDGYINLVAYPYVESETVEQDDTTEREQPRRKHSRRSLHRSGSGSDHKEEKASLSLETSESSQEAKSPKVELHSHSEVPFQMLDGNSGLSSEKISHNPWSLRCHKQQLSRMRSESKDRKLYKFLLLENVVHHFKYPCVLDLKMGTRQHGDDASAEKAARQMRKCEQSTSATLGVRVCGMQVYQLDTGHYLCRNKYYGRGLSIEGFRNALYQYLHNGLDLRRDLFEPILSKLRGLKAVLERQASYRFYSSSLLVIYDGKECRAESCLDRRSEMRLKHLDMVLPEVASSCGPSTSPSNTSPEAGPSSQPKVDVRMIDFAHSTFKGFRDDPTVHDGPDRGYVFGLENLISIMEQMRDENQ
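ADP-Glo luminescence measures ADP made by human IP6K1 during a 2 h RT reaction with ATP/IP6 (mix at 1.3 mM/130 uM); top library doses 57.5 and 19.1 uM final.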
SNCA expr inhib = Primary qHTS assay for inhibitors of alpha-synuclein gene (SNCA) expression. HEK-293 SNCA-luciferase knock-in, luminescence, 24 h. Potency, µM (highest dose often 57.2 µM), most hits filed as inhibitors. 140,000 tested, 0.17% active. AID 1671194, 2021; further: nearly all actives have a fitted effect of over 45% in size
SNCA viab count = GF-AFC viability counterscreen for inhibitors of alpha-synuclein gene (SNCA) expression. HEK-293-SNCA-luc viability, GF-AFC fluorescence, 24 h. Potency, µM (highest dose often 57.1 µM), hits mostly cytotoxic. 150,000 tested, 0.12% active; further: nearly all actives have a fitted effect of over 30% in size
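HEK-293-SNCA-luc cells (1500/well) plated 24 h, then exposed 24 h to a dilution series; GF-AFC added 30 min at 37C, fluorescence 405/540 nm; normalised to medium-only and DMSO wells, Hill fit.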
A number is an active result; . = inactive; ? = inconclusive; / = not tested or not shown; [ ] = dose if it differs, or a comment. Unless noted, the call rests on the fitted dose curve; in most records, active means well fitted curve in the direction sought with a large enough effect; inconclusive means small, poorly fitted or top-dose-only effect, or another doubt; inactive means no such curve, though single readings can be large; an effect the other way counts as inactive or inconclusive.

SMILES	KDM5B inh	IP6K1 inh	SNCA expr inhib	SNCA viab count
O=C(NC(c1ccc(Cl)cc1)c1cccnc1)c1ccccc1 (centres undefined)	.	/	/	/
CCOc1cc(/C=C2\NC(=O)NC2=O)cc(Cl)c1OCc1cccc(F)c1	.	/	/	/
Cc1c(-c2ccc(F)cc2)[nH]c2ccc(CNC(=O)CCN3CCCO3)cc12	32µM	.	.	.
O=C(c1ccc2c(c1)OCO2)N1CCCC2(C1)Nc1cccnc1NC2=NC1CCCC1 (centres undefined)	?	.	.	.
O=C(CCc1ccccc1)N1CCCC2(C1)Nc1cccnc1NC2=NC1CCCC1 (centres undefined)	25µM	.	.	.
CCOc1ccc(Cc2nc(-c3c(C)nc4ccccn34)cs2)cc1	/	.	/	12µM
Cc1cc(S(=O)(=O)Nc2c(NC3CCCC3)c3ccccc3oc2=O)ccc1F	.	/	/	/
O=C(Nc1ccc2c(c1)OCCO2)C1(CCO)CCN(c2ncccn2)C1 (centres undefined)	?	.	.	.
O=C1CCC(C(=O)N2CCc3nc(-c4cccc(F)c4)[nH]c3C2)NC(=O)N1 (centres undefined)	22.4µM	.	.	.
CCCOc1nccnc1NC1CCN(C(=O)NCC)CC1	28.2µM	.	?	.
Cc1ccc([S+](=O)([O-])N2CCCC(C(=O)N3CCC(c4nc5ncccc5[nH]4)C3)C2)cc1 (centres undefined)	/	.	.	.
COc1ccccc1-c1ccc(CN2CCCCC2C(=O)NCc2ccc3c(c2)OCO3)cc1 (centres undefined)	/	.	/	/
COc1ccccc1CNC(=O)CCc1c(C)c2cc3c(C)c(C)oc3cc2oc1=O	.	.	.	.
NC(=O)N1CCC(CC(=O)N2CCC([C@H]3c4ncc(Br)cc4CCc4cc(Cl)cc(Br)c43)CC2)CC1	/	/	?	.
CCC(=O)NC(c1ccccc1)c1cccs1 (centres undefined)	.	/	/	/
Cc1ccc(-c2nnc3ccc(N4CCN(Cc5ccccc5)CC4)nn23)nc1	35µM	.	.	.
CCc1[nH]c2c(CNC(=O)C3(C)CCCCO3)cc(F)cc2c1C (centres undefined)	20µM	.	.	.
O=C(c1cc(F)ccc1F)N1CCC2(CC1)N=C(c1ccc(Cl)cc1)NO2	22.4µM	.	.	.
Cc1ccccc1-c1cnc2[nH]cc(CC(=O)NCc3cccnc3)c2c1	?	.	.	.
Cc1ccc(C(=O)NC(C)c2ccc3c(c2)NC(=O)CO3)s1 (centres undefined)	.	/	/	/
O=C(CSc1nccn1Cc1ccc2c(c1)OCO2)Nc1nccs1	.	/	/	/
CN1CCN(c2cc(=O)c3ccnc(-c4cccc(F)c4)c3o2)CC1	35µM	.	.	.
C=CCNC(=O)N[C@H]1CO[C@H]2[C@@H]1OC[C@@H]2Nc1nccc(-c2ccc(OC)cc2)n1	35.5µM	.	?	.
CCOc1ccc2c(n1)CCN(C(=O)Cc1ccccc1)C2	.	.	.	.[12.5 µM]
Cc1nc2scc(CC(=O)N3CCCC3)n2c(=O)c1-c1cc(C)n(-c2ccc(F)cc2)n1	?	.	.	.
SMILES	KDM5B inh	IP6K1 inh	SNCA expr inhib	SNCA viab count
CCNC(=O)[C@@H]1C[C@H](N)CN1C(=O)c1ccc(NC(C)=O)cc1C	.	.	.	.
O=C(NCCN1CCCC1)c1nnn2cc(-c3ccccc3)[nH]c(=O)c12	2.51µM	.	.	.
O=C(Nc1ccc(Oc2ccccc2)cc1)O[C@@H]1CO[C@H]2[C@@H]1OC[C@@H]2NC(=S)Nc1cccc2ccccc12	32µM	.	?	.
Cc1cc(C)n2nc(CC(=O)Nc3nc(-c4ccc(F)cc4)c(C)s3)nc2n1	.	/	/	/
CCn1ccc(C(=O)NCC2Cn3cccc3CN2Cc2ccccc2)n1 (centres undefined)	28µM	.	.	.
COc1ccccc1CC(=O)NCc1nnc2ccc(-c3ccc(C)cc3)nn12	?	.	.	.
COc1ccc(C(=O)Nc2ccc(-c3noc([C@@H]4CCCN4Cc4ccc(OC(F)(F)F)cc4)n3)cn2)cc1	?	.	.	.
Cc1nc(CC(=O)NCc2ccc3[nH]c(-c4ccc(F)cc4)c(C)c3c2)cs1	32µM	.	.	.
O=C(Nc1ccc2oc(-c3ccccc3)nc2c1)C1CCN(c2cnn(Cc3ccccc3)c(=O)c2)C1 (centres undefined)	18µM	.	.	.
COc1ccc(-c2ccc3c(n2)CN(Cc2csc(C)n2)C(=O)CO3)cc1F	35µM	.	.	.
COc1ccc(CN2CCNc3cnc(Nc4ccccc4)cc3C2)cc1O	39.8µM	.	.	.
FC(F)(F)c1ccc(Cl)c(N/N=C/c2ccccc2)c1	.	/	/	/
Cc1ccccc1Nc1cc2c(nc1-c1ccccc1)nc(C(=O)NCCN(C)C)n2C	35µM	.	.	?
